HepG2 viability: qHTS for Inhibitors of TGF-b: Cytotox Counterscreen; Potency, µM (doses to about 46.1 µM), for inactives: top-dose activity change, negative = cytotoxicity, most hits filed as cytotoxic; 0.76% of 410,000 active; HepG2 CAGA-GFP viability, ATP luminescence, 18 h; note: potency is the fitted concentration of half-maximal effect
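CellTiter-Glo luminescence gave cytotoxicity after 18 hours at 37 degrees C. The cells were HepG2 CAGA-GFP in 1% FBS DMEM, stimulated with 500 pg/mL TGF-beta after compound addition. %Activity was normalised to no-cell wells (complete cell-killing) and DMSO (no toxicity), and curves were fitted and classified.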
TDP1 cell noCPT: qHTS for Inhibitors of human tyrosyl-DNA phosphodiesterase 1 (TDP1): qHTS in cells in absence of CPT | DT40 Tdp1-/- hTDP1 cells, no CPT, ATP luminescence, 48 h | Potency, µM (series often up to 46.2 µM), inactives show at the top dose activity change, negative = growth inhibition, usual class: inhibitors | 15% of 420,000 active; note: potency is the fitted concentration of half-maximal effect; % is set by controls: 0 for no effect and ±100 for the full control effect; nearly all actives have a fitted effect of over 55% in size
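Cells were dispensed at 400 per well, compounds added by pin tool, plates incubated ≥48 hr at 37 °C, then CellTiter-Glo added for 30 min at room temperature before luminescence reading. Line: DT40 Tdp1-/- complemented with hTDP1; camptothecin omitted.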
TGFb inhibitor: qHTS for Inhibitors of TGF-b | HepG2 CAGA-GFP TGF-b/SMAD3 reporter, GFP fluorescence, 18 h; TGF-beta stimulated, 500 pg/mL final | Potency, µM (top dose mostly 46.1 µM), inactives show at the top dose activity, negative = inhibition, most hits filed as inhibitors | 1.2% of 410,000 active; note: potency is the fitted concentration of half-maximal effect; % is set by controls: 0 for no effect and ±100 for the full control effect; nearly all actives have a fitted effect of over 65% in size
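Smad-responsive CAGA-GFP expression was quantified in HEPG2 cells exposed to compounds and 500 pg/mL final TGF-beta for 18 h at 37 degrees C; unstimulated wells defined full inhibition.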
TDP1 cell CPT: qHTS for Inhibitors of human tyrosyl-DNA phosphodiesterase 1 (TDP1): qHTS in cells in presence of CPT. chicken DT40 Tdp1-/-;hTDP1 cells + 20 nM CPT, ATP luminescence, 48 h. Potency, µM (titrated, usually from 46.2 µM), without a hit: top-dose activity change, negative = growth inhibition, hits mostly inhibitors. 12% of 420,000 active. AID 686979, 2013; note: potency is the fitted concentration of half-maximal effect; % is set by controls: 0 for no effect and ±100 for the full control effect; nearly all actives have a fitted effect of over 55% in size
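Chicken DT40 Tdp1-/- cells stably complemented with human TDP1 were seeded at 400 cells/well in medium containing 20 nM camptothecin, exposed to pin-transferred compounds, and grown at 37 °C for at least 48 hr. Viability was read as ATP luminescence.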
TDP1 inh: qHTS Assay for Inhibitors of Tyrosyl-DNA Phosphodiesterase (TDP1); recombinant TDP1, AlphaScreen DNA substrate cleavage; 0.28% of 350,000 active; AID 485290, 2010; Potency, µM (series often up to 130 µM), inactives show at the top dose activity change, negative = inhibition, most hits filed as inhibitors; Tyrosyl-DNA phosphodiesterase 1 (Homo sapiens), Q9NUW8; note: potency is the fitted concentration of half-maximal effect; % is set by controls: 0 for no effect and ±100 for the full control effect; nearly all actives have a fitted effect of over 40% in size
Target sequence (Q9NUW8 whole entry, looked up): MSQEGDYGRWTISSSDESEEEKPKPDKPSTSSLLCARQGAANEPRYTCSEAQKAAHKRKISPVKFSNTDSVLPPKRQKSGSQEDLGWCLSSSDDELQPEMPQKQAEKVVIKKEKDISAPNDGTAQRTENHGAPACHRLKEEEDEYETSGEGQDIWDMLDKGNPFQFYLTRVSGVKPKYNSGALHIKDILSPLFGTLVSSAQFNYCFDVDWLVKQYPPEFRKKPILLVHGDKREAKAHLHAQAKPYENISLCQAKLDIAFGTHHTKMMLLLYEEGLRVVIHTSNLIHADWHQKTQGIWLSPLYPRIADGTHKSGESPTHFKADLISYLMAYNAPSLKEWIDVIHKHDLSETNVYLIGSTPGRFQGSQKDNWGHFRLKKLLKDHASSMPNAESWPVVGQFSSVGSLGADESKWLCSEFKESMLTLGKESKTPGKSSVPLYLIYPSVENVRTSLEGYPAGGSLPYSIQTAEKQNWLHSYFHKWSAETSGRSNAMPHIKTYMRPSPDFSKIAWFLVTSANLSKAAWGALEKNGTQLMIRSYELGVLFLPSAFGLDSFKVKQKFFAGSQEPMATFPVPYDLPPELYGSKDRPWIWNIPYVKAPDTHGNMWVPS
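Recombinant human Tdp1 (E. coli-expressed, 1 nM final) preincubated with compounds 15 min at room temperature, then 5'-biotin/3'-phosphotyrosine-FITC DNA substrate (15 nM final) added for 5 min. AlphaScreen beads (10 ug/ml final) added 10 min; cleavage lowers signal.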
IL-1B inflam inh: qHTS for Inhibitors of Inflammasome Signaling: IL-1-beta AlphaLISA Primary Screen; AID 743279, 2014; THP-1 LPS/ATP IL-1B secretion, AlphaLISA, 16 h; stronger effect = lower value; activity change, % at 57.5 µM; 4.7% of 360,000 active; in the data active = activity change below about -50%; inconclusive = mostly about -30% to -49%; note: % is set by controls: 0 for no effect and ±100 for the full control effect
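THP-1 cells pretreated 1 hr with compounds (up to 57.5 uM final), then stimulated with LPS (250 ng/mL final) plus ATP (1.25 mM final); secreted IL-1B measured by AlphaLISA after 16 hr, decreased signal indicating inhibition.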
Active calls of the source: *; ? = inconclusive; . = no result given; [ ] = remark or other dose. In the library only some 19% were active in any assay of this set; here they are far more common. Unless noted, calls come from the whole dose curve; as a rule, active = well fitted curve in the direction sought with a large enough effect; inconclusive = small, poorly fitted or top-dose-only effect, or another doubt; inactive = no such curve, though single readings can be large; an effect the other way counts as inactive or inconclusive.

SMILES	HepG2 viability	TDP1 cell noCPT	TGFb inhibitor	TDP1 cell CPT	TDP1 inh	IL-1B inflam inh
CN(C)c1ccc(Cl)c(NC(N)=S)c1	-21%	-27%	15%	-28%	.	21
O=C(O)CCCN1C(=O)/C(=C/c2ccc(-c3nc4ccccc4s3)o2)SC1=S	2%	?	-3%	?	-3%	2
O=C(CSc1nc(=O)[nH]c2c1CCCC2)Nc1ccc(Cl)c(Cl)c1	-17%	?	-2%	?	0%	.
O=C(Cc1cccs1)Nc1cccc(-c2nnc(-c3ccco3)o2)c1	-15%	12µM*	-5%	16µM*	0%	?
COc1ccc(CCNC(=O)c2cc(S(=O)(=O)N3CCCCC3)ccc2Cl)cc1	-4%	16µM*	-24%	26µM*	3%	-2
COc1cc(NS(=O)(=O)c2cnc(N)nc2)cc(OC)c1	3%	-9%	0%	-1%	-3%	.
COc1cc(OC)cc(C2=Cc3ccccc3C(CC(C)=O)N2c2ccc(-c3cncnc3)cc2)c1 (stereo not drawn)	.	16µM*	.	18µM*	.	0
Cc1cc(C)c2nc(/N=C(\N)NC(=O)Nc3ccccc3)nc(C)c2c1	-16%	18µM*	?	23µM*	-2%	-9
COc1ccc(OCCOC(=O)c2ccc(F)c(S(=O)(=O)N3CCOCC3)c2)cc1	-34%	0%	-1%	-10%	0%	0
O=C(CCN1N=C(c2ccccc2)CCC1=O)NC1CCCC1	-1%	-21%	-1%	19%	3%	-23
O=C(C[n+]1ccccn1)c1ccccc1	1%	-6%	-11%	2%	6%	9
C/C1=C\CCC2C(/C=C(\C)CC1)OC(=O)C2CN1CCCCC1 (stereo not drawn)	-49%	?	?	10µM*	.	.
COc1ccc(-c2cc(C(=O)Nc3c(C)nn(Cc4ccccc4)c3C)no2)cc1	-36%	-28%	4%	-23%	7%	-1
CN(C)CCCOc1c2ccccc2n(Cc2ccccc2)[n+]1[O-]	.	.	.	.	6%	.
Cc1ccc(Cn2c(C)c(CNCc3ccccc3F)c(C(=O)O)c2C)cc1	-27%	?	?	?	0%	.
COc1ccc(NC(=O)CSCC(=O)N(C)Cc2c(F)cccc2Cl)cc1	-17%	?	?	?	.	7
C[N+](C)(C)c1ccc(/C=N/Nc2nc(Cl)c(C#N)c(Cl)c2Cl)cc1	-5%	23µM*	15%	?	8%	7
O=C(Cn1c(=O)c2sccc2n(Cc2ccc([N+](=O)[O-])cc2)c1=O)NCCc1ccccc1	-3%	13µM*	9%	?	3%	-28
CCN(CC)C1Oc2cc3c(cc2C(c2cc(OC)c(O)c(OC)c2)C1C)OCO3 (stereo not drawn)	9%	?	0%	?	.	27
Cc1ccc2c(c1)/C(=C/c1ccc(F)cc1)C(=O)N2	10µM*	21µM*	?	?	.	-75*
COC(=O)Cc1c(C)c2cc3c(c(C)c2oc1=O)OCN(CCc1ccc(OC)cc1)C3	-5%	?	4%	?	5%	.
O=[N+]([O-])c1ccc2[nH]c3nc4ccccc4nc3c2c1	1%	-24%	24%	-6%	-1%	-25
COc1ccccc1CNC(=O)Nc1nc(C(N)CCc2ccccc2)cs1 (stereo not drawn)	13µM*	18µM*	?	18µM*	.	?
O=C(CCO)c1ccc(O)cc1	-1%	0%	1%	3%	?	3
Cn1c(=O)oc2cc(S(=O)(=O)N3CCCC(C(=O)N4CCN(c5ccc(F)cc5)CC4)C3)ccc21 (stereo not drawn)	-8%	4.1µM*	-14%	7.3µM*	-1%	.
SMILES	HepG2 viability	TDP1 cell noCPT	TGFb inhibitor	TDP1 cell CPT	TDP1 inh	IL-1B inflam inh
COc1cccc(CN(C)C(=O)c2cc(S(=O)(=O)N3CCCC3)ccc2C)c1OC	-14%	?	-17%	?	-7%	21
N#Cc1ccc2ccn(CC(=O)NC3CCCCC3)c2c1	-15%	-18%	-26%	2%	6%	-2
COc1ccc2nc(N3CCCCC3)c(/C=C3\SC(=S)NC3=O)cc2c1	17%	?	-4%	?	.	28
Cc1ccc(NC(=O)c2ccc(Cl)cc2Cl)c(C(=O)c2ccccc2)c1	-27%	?	?	?	3%[2.28 µM]	.
COCCCn1c2nc3ccccc3nc2c2c(=O)n(Cc3cccs3)cnc21	.	.	.	.	6%	.
CCOC(=O)COc1ccc(S(=O)(=O)c2ccc(OCC(=O)OCC)cc2)cc1	13µM*	-17%	-4%	7%	4%	-92*
COc1ccccc1NC(=O)c1nnn(CC(=O)Nc2cccc(SC)c2)c1N	-12%	0%	-13%	1%	-8%	10
CC1=CC(=O)C2=C(C)C[C@@H]3OC(=O)[C@@H](C)[C@H]3C=C12	.	7%[9.04 µM]	.	9%[9.04 µM]	7%	.
O=[N+]([O-])c1ccccc1OC/C(=N\O)c1ccccc1	-15%	?	3%	?	.	23
CC(=O)c1ccc(NS(=O)(=O)c2ccc(Br)s2)cc1	-27%	8%	-3%	-7%	5%	.
Cc1ccc(CNC(=O)c2ccc3c(c2)c(C)c(C)n3Cc2ccc(Cl)cc2)o1	-23%	5.2µM*	-29%	?	8%	.
COC(=O)[C@]1(Cc2ccccc2)N[C@H](CN(C)S(=O)(=O)c2ccc(C(C)(C)C)cc2)[C@@H]2C(=O)N(C)C(=O)[C@@H]21	-8%	?	-18%	18µM*	2%	-25
COc1ccccc1NC(=O)c1cc2c(CO)cnc(C)c2oc1=Nc1cccc(C(N)=O)c1	-14%	1.8µM*	-13%	5.2µM*	.	9
O=[N+]([O-])c1cc(-c2nc(-c3ccncc3)no2)cc([N+](=O)[O-])c1	-6%	10µM*	?	10µM*	3%	32
COc1ccc(Cl)cc1NC(=O)COC(=O)CC(C)(C)CC1=NS(=O)(=O)c2ccccc2N1	-37%	21µM*	?	?	2%	.
Cc1cc(C)cc(-n2c(SCC(=O)Nc3ccccc3)nc3c(oc4ccccc43)c2=O)c1	0%	?	-16%	15µM*	3%	.

Screening results: PubChem BioAssay, National Center for Advancing Translational Sciences (NCATS)
